Measurements published in PubChem BioAssay (NCATS).
“And” between values parts separate entries of the source, which are not always exact repeats. Equal values may be shown once. Results filed as inconclusive are left out. The source made the active and inactive calls. The call rests on the fitted dose curve; in most records, active means well fitted curve in the direction sought with a large enough effect; inconclusive means small, poorly fitted or top-dose-only effect, or another doubt; inactive means no such curve, though single readings can be large; an effect the other way counts as inactive or inconclusive.

How the values were obtained:
[1] = Viability qHTS for spleen associated tyrosine kinase inhibitor (SYKi) naive MV4-11 cells (AID 1963823); further: nearly all actives have a fitted effect of over 40% in size
How it was run: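 SYKi-naive MV4-11 AML cells, 500 per well, were exposed to library compounds for 72 hr at 37 C, 5% CO2. Viability was then read by CellTiter-Glo luminescence after 10 min at room temperature.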

[2] = Viability qHTS for spleen associated tyrosine kinase inhibitor (SYKi) drug resistant MV4-11 cells (AID 1963824); further: nearly all actives have a fitted effect of over 35% in size
How it was run: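 SYK inhibitor-resistant MV4-11 AML cells, 500 per well, added to predispensed compounds and incubated 72 hr at 37 C, 5% CO2. Viability measured by CellTiter-Glo luminescence after 10 min at room temperature.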

[3] = Quantitative highthroughput screen to assess conditional lethalithy of NOMO1 cells grown in RPMI1640 with untreated serum (RPMI+s) (AID 1963876); further: nearly all actives have a fitted effect of over 35% in size;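 on Viability: 100% = DMSO wells and 0% = empty wells without cells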
How it was run: (§1)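 Each medium arm—HPLM with 10% dialyzed FBS, or RPMI1640 with 5 mM glucose and 10% untreated or dialyzed FBS—was screened against an 11-point, 3-fold compound titration for 48 h at 37 °C, with CellTiter-Glo luminescence as endpoint.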

[4] = Quantitative highthroughput screen to assess conditional lethalithy of NOMO1 cells grown in RPMI1640 with dialyzed fetal bovine serum (RPMI+ds) (AID 1963877); further: nearly all actives have a fitted effect of over 30% in size;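 on Viability: series mostly up to about 46 µM; 100% = DMSO control wells and 0% = empty wells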
How it was run: as §1

[5] = Quantitative highthroughput screen to assess conditional lethalithy of NOMO1 cells grown in Human Plasma-Like Medium with dialyzed fetal bovine serum (HPLM+ds) (AID 1963878); further: nearly all actives have a fitted effect of over 35% in size;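 on Viability: 100% = DMSO wells and 0% = empty wells on each plate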
How it was run: as §1

[6] = Quantitative highthroughput screen to assess conditional lethalithy of P12 Ichikawa cells grown in Human Plasma-Like Medium with dialyzed fetal bovine serum (HPLM+ds) (AID 1963879); details: Potency: viability; further: nearly all actives have a fitted effect of over 35% in size; on Viability: series mostly up to about 46 µM
How it was run: as §1

[7] = Quantitative highthroughput screen to assess conditional lethalithy of P12 Ichikawa cells grown in RPMI1640 with dialyzed fetal bovine serum (RPMI+ds) (AID 1963880); details: Potency: P12-Ichikawa viability; further: nearly all actives have a fitted effect of over 35% in size;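 on Viability: 100% = DMSO wells and 0% = empty wells on each plate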
How it was run: as §1

[8] = Quantitative highthroughput screen to assess conditional lethalithy of P12 Ichikawa cells grown in RPMI1640 with untreated serum (RPMI+s) (AID 1963881); details: Potency: viability; further: nearly all actives have a fitted effect of over 35% in size;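 on Viability: series mostly up to about 46 µM; 100% = DMSO wells and 0% = empty wells without cells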
How it was run: as §1

[9] = Quantitative highthroughput screen to assess conditional lethalithy of SEM cells grown in Human Plasma-Like Medium with dialyzed fetal bovine serum (HPLM+ds) (AID 1963882); further: nearly all actives have a fitted effect of over 35% in size; on Viability: series mostly up to about 46 µM
How it was run: as §1

[10] = Quantitative highthroughput screen to assess conditional lethalithy of SEM cells grown in RPMI1640 with unreated serum (RPMI+s) (AID 1963883); further: nearly all actives have a fitted effect of over 35% in size;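 on Viability: 100% = DMSO wells and 0% = empty wells without cells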
How it was run: as §1

[11] = Quantitative highthroughput screen to assess conditional lethalithy of SEM cells grown in RPMI1640 with dialyzed fetal bovine serum (RPMI+ds) (AID 1963884); further: nearly all actives have a fitted effect of over 35% in size;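 on Viability: series mostly up to about 46 µM; 100% = DMSO control wells and 0% = empty wells without cells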
How it was run: as §1

[12] = Cellular viability qHTS for adrenocortical cancer (ACC) cell line SW-13 (AID 1963989); details: SW-13 ACC cells viability, CellTiter-Glo, 48 h; activity (max response): active compounds read low; further: nearly all actives have a fitted effect of over 65% in size;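 on activity (max response): cells grown in serum-free medium with ITS supplement; on the % scale 0 is the no-effect control and ±100 the full control effect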
How it was run: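 IC50 and maximal-response values come from four-parameter logistic fits of titration data. SW-13 cells in serum-free medium received compounds (up to 46 uM final) for 48 h before CellTiter-Glo luminescence.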

[13] = Cellular viability qHTS for adrenocortical cancer (ACC) cell line NCI-H295R (AID 1963990); further: nearly all actives have a fitted effect of over 60% in size
How it was run: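 Adrenocortical carcinoma cells, suspended at 300 000 cells/mL in serum-free DMEM plus ITS, rested overnight before pin transfer of compound. After two days' incubation, ATP-dependent luminescence was recorded and curve-fitted.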
Potency means the concentration at half of the fitted maximal effect.

COc1ccc(C2CNC(=O)C2)cc1OC1CCCC1 (configuration not stated)
active: Potency [1] 525 nM
inactive: Potency [2] | Potency [3] | Potency [4] | Potency [5] | Potency [6] | Potency [7] | Potency [8] | Potency [9] | Potency [10] | Potency [11] | activity (max response) [12] 1.73% and 4.14% | Potency [13]

OC[C@@H](O)[C@@H](O)[C@H](O)[C@@H](O)CO
inactive: Potency [1] | Potency [2] | Potency [3] | Potency [4] | Potency [5] | Potency [6] | Potency [7] | Potency [8] | Potency [9] | Potency [10] | Potency [11] | activity (max response) [12] 3.97% | Potency [13]

O=c1cc(-c2cccc3c2Sc2ccccc2S3)oc(N2CCOCC2)c1
inactive: Potency [3] | Potency [4] | Potency [5] | Potency [6] | Potency [7] | Potency [8] | Potency [9] | Potency [10] | Potency [11]
active: Potency [1] 6.51 µM and 16.6 µM | Potency [2] 5.8 µM and 9.34 µM | Potency [12] 28200 nM | Potency [13] 25100 nM

Cc1noc(NS(=O)(=O)c2ccc(N)cc2)c1C
inactive: Potency [1] | Potency [2] | Potency [3] | Potency [4] | Potency [5] | Potency [6] | Potency [7] | Potency [8] | Potency [9] | Potency [10] | activity (max response) [12] -8.37%

Cn1cnc2c(F)c(Nc3ccc(Br)cc3Cl)c(C(=O)NOCCO)cc21
active: Potency [1] 296 nM | Potency [2] 668 nM and 164 nM and 468 nM | Potency [3] 590 nM | Potency [4] 296 nM | Potency [5] 296 nM | Potency [6] 662 nM | Potency [7] 743 nM | Potency [8] 662 nM | Potency [9] 662 nM | Potency [10] 469 nM | Potency [11] 469 nM
inactive: Potency [13]

CC[C@H](C=C[C@@H](C)[C@H]1CC[C@H]2[C@@H]3CC=C4C[C@@H](O)CC[C@]4(C)[C@@H]3CC[C@]12C)C(C)C
active: Potency [5] 7240 nM
inactive: Potency [1] | Potency [2] | Potency [3] | Potency [4] | Potency [6] | Potency [7] | Potency [8] | Potency [9] | Potency [10] | Potency [11] | activity (max response) [12] 10.2% | Potency [13]

CC(C)C[C@H](NC(=O)CNC(=O)c1cc(Cl)ccc1Cl)B1OC(=O)CC(CC(=O)O)(C(=O)O)O1 (some centres not stated)
active: Potency [1] 148 nM | Potency [2] 0.118 µM | Potency [3] 372 nM | Potency [4] 418 nM | Potency [5] 372 nM | Potency [6] 332 nM | Potency [7] 296 nM | Potency [8] 296 nM | Potency [9] 118 nM | Potency [10] 93.5 nM | Potency [11] 118 nM | Potency [12] 1410 nM | Potency [13] 355 nM

Cc1cc(=O)oc2cc(O)ccc12
inactive: Potency [1] | Potency [2] | Potency [3] | Potency [4] | Potency [5] | Potency [6] | Potency [7] | Potency [8] | Potency [9] | Potency [10] | Potency [11] | activity (max response) [12] -3.93% and 10.3% | Potency [13]

CN1CCC(COc2cnc(-c3cccc(Cn4nc(-c5cccc(C#N)c5)ccc4=O)c3)nc2)CC1
active: Potency [1] 7.42 µM and 8.2 µM | Potency [2] 7.42 µM and 13 µM | Potency [13] 25100 nM
inactive: Potency [3] | Potency [4] | Potency [5] | Potency [6] | Potency [7] | Potency [8] | Potency [9] | Potency [10] | Potency [11]

CC(C)c1ccc2c(c1)c(SC(C)(C)C)c(CC(C)(C)C(=O)O)n2Cc1ccc(Cl)cc1
active: Potency [1] 16600 nM | Potency [2] 10.5 µM
inactive: Potency [3] | Potency [4] | Potency [5] | Potency [6] | Potency [7] | Potency [8] | Potency [9] | Potency [10] | Potency [11] | activity (max response) [12] 11.6% | Potency [13]

CN1c2ccccc2C(=O)N2CCc3c([nH]c4ccccc34)C21 (configuration not stated)
inactive: Potency [3] | Potency [4] | Potency [5] | Potency [6] | Potency [7] | Potency [8] | Potency [9] | Potency [10] | Potency [11]
active: Potency [1] 1640 nM | Potency [2] 1.16 µM | Potency [12] 2240 nM | Potency [13] 1780 nM

C=C1C(=O)OC(CCCCCCCC)C1C(=O)O (configuration not stated)
inactive: Potency [1] | Potency [2] | Potency [3] | Potency [4] | Potency [5] | Potency [6] | Potency [7] | Potency [8] | Potency [9] | Potency [10] | Potency [11] | activity (max response) [12] -7.15% | Potency [13]

COc1nc(C)cnc1NS(=O)(=O)c1cccnc1-c1ccc(-c2nnco2)cc1
inactive: Potency [1] | Potency [2] | Potency [3] | Potency [4] | Potency [5] | Potency [6] | Potency [7] | Potency [8] | Potency [9] | Potency [10] | Potency [11] | activity (max response) [12] 3.93% | Potency [13]

O=C(NCc1ccccc1)c1csc(Nc2ccncn2)n1
active: Potency [1] 4680 nM | Potency [2] 4.17 µM and 20.6 µM | Potency [3] 3320 nM | Potency [4] 3720 nM | Potency [5] 2350 nM | Potency [6] 6620 nM | Potency [7] 3720 nM | Potency [8] 3320 nM | Potency [9] 1660 nM | Potency [10] 833 nM | Potency [11] 1660 nM | Potency [13] 31600 nM
